Values without a mark were called inactive.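 Rule for the calls: active = AUC reduced over 20% with Padj below 0.05 in at least 2 of 3 replicates; inactive = otherwise.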
Legend:
Roseburia intestinalis = assay: growth AUC relative to DMSO control (median of replicates) (fraction); higher = more growth (less inhibition), active = hit call of the paper; details: 20 µM; 24 h
How it was run: (§1)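 Gut bacterial monocultures in mGAM were treated with 20 µM compound (1% DMSO) and grown anaerobically at 37 °C in round-bottom 96-well plates from OD600 0.05. OD600 was read hourly for 24 h, with the minimum OD set to 0. Area under the growth curve was normalised to the plate median of solvent-only wells, or to row and column medians on the industrial chemical plate. Each value is the median of three biological replicates, each grown on a separate day.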

Streptococcus salivarius = assay: as above; details: 20 µM; 24 h
How it was run: as §1

Compound: Cc1cc(Cl)ccc1O[C@H](C)C(=O)O
- growth AUC (Roseburia intestinalis): 0.898
- growth AUC (Streptococcus salivarius): 0.988

Compound: CNC(=O)N(C)c1nc2ccccc2s1
- growth AUC (Roseburia intestinalis): 0.989
- growth AUC (Streptococcus salivarius): 1

Compound: CCOP(=S)(OCC)SCSC(C)(C)C
- growth AUC (Roseburia intestinalis): 0.951
- growth AUC (Streptococcus salivarius): 0.996

Compound: Cc1ccc(N=CN(C)C=Nc2ccc(C)cc2C)c(C)c1
- growth AUC (Roseburia intestinalis): 0.983
- growth AUC (Streptococcus salivarius): 0.967

Compound: CCc1cccc(CC)c1N(COC)C(=O)CCl
- growth AUC (Roseburia intestinalis): 0.988
- growth AUC (Streptococcus salivarius): 0.981

Compound: O=C(Cc1ccccc1)N/C(=N\OCC1CC1)c1c(C(F)(F)F)ccc(F)c1F
- growth AUC (Roseburia intestinalis): 0.976
- growth AUC (Streptococcus salivarius): 0.968

Compound: CNC(=O)ON=C(CSC)C(C)(C)C
- growth AUC (Roseburia intestinalis): 1.02
- growth AUC (Streptococcus salivarius): 1.02

Compound: C=C/C=C/CC1=C(C)C(OC(=O)[C@@H]2C(/C=C(\C)C(=O)OC)C2(C)C)CC1=O.C=C/C=C/CC1=C(C)[C@@H](OC(=O)[C@@H]2C(C=C(C)C)C2(C)C)CC1=O (stereo partly specified)
- growth AUC (Roseburia intestinalis): 1.02
- growth AUC (Streptococcus salivarius): 0.947

Compound: O=C(O)c1ccc(=O)[nH]c1
- growth AUC (Roseburia intestinalis): 1.01
- growth AUC (Streptococcus salivarius): 0.981

Compound: CC(C)NC(=O)N1CC(=O)N(c2cc(Cl)cc(Cl)c2)C1=O
- growth AUC (Roseburia intestinalis): 1.07
- growth AUC (Streptococcus salivarius): 1.05

Compound: C=CC1(C)OC(=O)N(c2cc(Cl)cc(Cl)c2)C1=O (stereo unspecified)
- growth AUC (Roseburia intestinalis): 0.973
- growth AUC (Streptococcus salivarius): 1.02

Compound: COC(=O)C(C)N(C(=O)Cc1ccccc1)c1c(C)cccc1C (stereo unspecified)
- growth AUC (Roseburia intestinalis): 0.975
- growth AUC (Streptococcus salivarius): 0.96

Compound: CNC(=O)Oc1cccc2c1OC(C)(C)C2=O
- growth AUC (Roseburia intestinalis): 0.994
- growth AUC (Streptococcus salivarius): 0.924

From the supplement of paper PMC12669032
